Structures are written as SMILES. Records with an inconclusive call do not appear. A call without a number means that no potency is given here. The source made the active and inactive calls. The call rests on the fitted dose curve; in most records, active means well fitted inhibition curve with a large enough effect; inconclusive means small, poorly fitted or top-dose-only effect; inactive means flat fitted curve, though single readings scatter.
Further: nearly all actives have a fitted effect of over 65% in size.
Potency means the concentration at half of the fitted maximal effect.

Sequence of Glutathione peroxidase 1 (Homo sapiens) (P07203 whole entry, looked up): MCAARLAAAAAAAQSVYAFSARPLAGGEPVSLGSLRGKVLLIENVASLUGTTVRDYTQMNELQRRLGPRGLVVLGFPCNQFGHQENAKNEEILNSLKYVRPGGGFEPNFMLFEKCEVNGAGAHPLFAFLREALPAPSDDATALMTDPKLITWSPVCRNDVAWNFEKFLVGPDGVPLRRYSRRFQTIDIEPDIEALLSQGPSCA

One experiment addresses Glutathione peroxidase 1 (Homo sapiens) (UniProt P07203). The experiment in a line: Primary qHTS Assay for Inhibitors of Recombinant Selenoprotein Glutathione Peroxidase 1 (GPX1) (AID 1845191). As to conditions: recombinant GPX1, GR-coupled NADPH fluorescence, 15 min; series mostly up to 48.8 µM. Put shortly: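 GR-coupled readout: NADPH consumption tracked by fluorescence, ex 340/em 450 nm, at t=0 and after 15 min at RT. Final mix 10 nM GPX1, 1 mM GSH, 0.5 mM CHP, 0.5 mM NADPH, 100 nM GR, 0.01% BSA, following 30 min enzyme–compound preincubation.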
On the technique in general: qHTS replaces the single test concentration by a dilution series.
`CC(=O)O[C@H]1CC[C@@]2(CI)C(=CC[C@@H]3[C@@H]2CC[C@]2(C)[C@@H]([C@H](C)CCCC(C)C)CC[C@@H]32)C1`: the activity, negative = inhibition was 1.81% [at 9.52 µM] (inactive). Take `C[C@@H]1CC[C@H]2C(C)(C)[C@H](O)[C@H](O)C[C@]2(C)[C@@]12Cc1c(O)cc3c(c1O2)CNC3=O`: the Potency result is “inactive”. Turning to `C=C1CC23CC1(O)CCC2C1=CC2OC(=O)C(C)(C2O)C1C3C(=O)O` (stereo not drawn), the Potency entry was “inactive”. Same read-out and setting: as for `CC(=O)N[C@H]1CCN(c2ccc(C3=NOC(CN[S+](=O)([O-])C(C)C)C3)cc2F)C1` (stereo partly drawn), the entry is “inactive”. Take `NCc1c[nH]c(=S)n1C1CCc2c(F)cc(F)cc2C1` (stereo not drawn): the Potency was 22.7 µM (active).

As for `CC(=O)O[C@@]1(C)C[C@@H](O)[C@]2(O)C=CO[C@@H](O[C@@H]3O[C@H](CO)[C@@H](O)[C@H](O)[C@H]3O)[C@@H]21`, the Potency result was “inactive”. With `CC(C)CC1(C(=O)OCc2ccc(O[C@@H]3O[C@H](CO)[C@@H](O)[C@H](O)[C@H]3O)cc2)CC(=O)OC(C(=O)O)CC(=O)OCC2OC(O1)C(OC(=O)/C=C/c1ccc(O)cc1)C(O)C2O` (stereo partly drawn), the Potency entry is “inactive”. Still for that read-out and setting: with `COc1ccc2c(c1O)OC[C@H]1c3ccc(O)cc3O[C@@H]21` the entry was “inactive”. For the compound `Nc1ncnc2c1ncn2[C@H]1CCCO1`, the Potency result was “inactive”. `CC(C)[C@@H](C)/C=C/[C@@H](C)[C@H]1CC[C@H]2C3=CC=C4C[C@@H](O)CC[C@]4(C)[C@H]3CC[C@]12C`: the Potency entry is “inactive”. For `CC1CCC2C(C)(C)C(O)CCC2(C)C12Cc1c(O)cc3c(c1O2)C(N)=NC3` (stereo not drawn), the Potency entry is “inactive”.

On to `C/C=C/C=C/C=C/C(=O)O[C@@H]1C=C(CO)C(O)(C(=O)O)[C@@]2(C)CCCC(C)(C)[C@H]12` (stereo partly drawn), for which the Potency entry is “inactive”.

A further experiment deals with Phospholipid hydroperoxide glutathione peroxidase GPX4 (Homo sapiens) (UniProt P36969). The experiment in a line: Primary qHTS Assay for Inhibitors of Recombinant Selenoprotein Glutathione Peroxidase 4 (GPX4) (AID 1845192). As to conditions: recombinant GPX4, GR-coupled NADPH fluorescence, 15 min; series mostly up to 50 µM. Put shortly: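 Steps: GPX4 plus compound, 30 min RT; add GR/GSH/NADPH master mix; start with cumene hydroperoxide; read 340/450 nm fluorescence at 0 and 15 min. Finals were 200 nM GPX4, 1 mM GSH, 0.5 mM CHP, 0.5 mM NADPH, 100 nM GR.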
Sequence of Phospholipid hydroperoxide glutathione peroxidase GPX4 (Homo sapiens) (P36969 whole entry, looked up): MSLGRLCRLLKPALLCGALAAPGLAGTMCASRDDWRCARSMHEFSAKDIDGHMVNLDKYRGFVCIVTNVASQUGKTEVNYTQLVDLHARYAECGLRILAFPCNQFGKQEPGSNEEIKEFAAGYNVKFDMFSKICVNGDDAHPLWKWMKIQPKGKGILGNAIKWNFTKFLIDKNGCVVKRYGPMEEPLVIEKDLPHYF
As for `CC(C)(C)NCC(O)COc1cccc2c1CCCC2=O` (stereo not drawn), the Potency result is “inactive”. For the compound `C=C1C[C@@]23CC[C@@H]4[C@](C)(C(=O)O)CCC[C@@]4(C)C2=CC[C@H]1C3`, the Potency entry is “inactive”.

For the compound `COC(=O)[C@@H]1C2CC3c4[nH]c5ccccc5c4CCN3CC2CC[C@@H]1O` (stereo partly drawn), the Potency entry is “inactive”. `C[C@]12CCC(=O)C=C1CC[C@@H]1[C@@H]2[C@@H](O)C[C@@]2(C)[C@H]1CC[C@]2(O)C(=O)COP(=O)(O)O`: the Potency is 6.31 µM (active).

As to `c1ccc(Nc2nc3c(s2)CCCc2[nH]ncc2-3)nc1`, the Potency entry is “inactive”. Same read-out and setting: with `CCC[C@@H]1C[C@@H](C(=O)N[C@@H]([C@H]2O[C@H](SC)[C@H](O)[C@@H](O)[C@@H]2O)[C@@H](C)O)N(C)C1` the entry was “inactive”. Same read-out and setting: as for `Nc1nc(CC(=O)Nc2ccc(CCNCC(O)c3ccccc3)cc2)cs1` (stereo not drawn), the entry is “inactive”.

For the compound `N#CC1C(=O)Nc2scc(-c3ccc(-c4ccccc4O)cc3)c2C1=O` (stereo not drawn), the Potency result was “inactive”. As to `CCOc1c2c(c(OCC)c3ccccc13)C(=O)N(c1ccc(CC(=O)NS(=O)(=O)c3ccccc3)cc1)C2`, the Potency entry was “inactive”.

`CC[C@@]1(O)C(=O)OCc2c1cc1n(c2=O)Cc2cc3c([N+](=O)[O-])cccc3nc2-1`: the Potency is 35.5 µM (active). The same measure, in the same setting: with `O=C(O)c1cc(=O)c2c3nc4ccccc4oc-3cc(=O)c2[nH]1` the figure was 7.94 µM (active); with `CC1C/C=C/C=C\CCCCC(O)C/C=C/C(=O)O1` (stereo not drawn), “inactive”; with `O=C1CSC2(CCN(CCCN3c4ccccc4Sc4ccc(Cl)cc43)CC2)N1`, “inactive”. Still for that read-out and setting: with `CC(=O)Oc1cc2c(s1)CCN([C@H](C(=O)C1CC1)c1ccccc1F)C2` the entry was “inactive”; with `CC(C)c1nc(N(C)S(C)(=O)=O)nc(-c2ccc(F)cc2)c1/C=C/[C@@H](O)C[C@@H](O)CC(=O)O`, “inactive”. Regarding `Cn1c(=O)cc(N2CCCC(N)C2)n(Cc2ccccc2C#N)c1=O` (stereo not drawn), the Potency result was “inactive”. For `C#Cc1cnc2[nH]c(=O)n(C(CC)CC)c2n1`, the Potency is 18 µM (active). With `CC[C@@H](c1ccc(F)c(F)c1)n1c(C(=O)OC)c(-c2ccno2)[nH]c1=S`, the Potency result is “inactive”. The same measure, in the same setting: with `Cc1nnc(C(C)C)n1C1CC2CCC(C1)N2CCC(NC(=O)C1CCC(F)(F)CC1)c1ccccc1` (stereo not drawn) the entry was “inactive”. For `CCOC(=O)[C@H](CCc1ccccc1)N[C@@H](C)C(=O)N1C2CCCCC2C[C@H]1C(=O)O` (stereo partly drawn), the Potency result is “inactive”. For the compound `COC1C=C([C@@H]2CC=C3[C@@]4(C)C(CC[C@]32C)[C@@]2(C)C=CC(=O)C(C)(C)C2C[C@H]4OC(C)=O)C(=O)O1` (stereo partly drawn), the Potency result is “inactive”.

These data come from PubChem BioAssay (NCATS).
